Experimental data reported in PubChem BioAssay (EPA / NIEHS).
“And” between values parts separate entries of the source, which are not always exact repeats. Identical values can stand only once. A structure can be active in one record and inactive in another. The source made the active and inactive calls. The calls were made as follows: active = hit-call score of the fitted dose curve at least 0.9, where 1 is the maximum; inactive = score below 0.9.

Experiment: ATG_ISRE_CIS: Attagene CIS-FACTORIAL HepG2 Assay for human Interferon Regulatory Factor 1 (IRF1) binding to an Interferon-Stimulated Response Element (ISRE) (AID 2282948)
Settings: HepG2 ISRE cis-reporter (Attagene), mRNA transcription readout; actives raise or lower the signal
Summary of the method: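 Transiently transfected HepG2 cells carrying cis-element reporter units, dosed 24 hours. Reporter mRNA quantified by RT-PCR, fluorescent primer extension, HpaI digestion and capillary electrophoresis. Bidirectional fitting relative to DMSO.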

Row | SMILES | outcome | AC50
1 | CC1(C)C(C=C(Cl)Cl)C1C(=O)OCc1cccc(Oc2ccccc2)c1 (centres undefined) | inactive | –
2 | CCCOC(=O)c1ccc(C(=O)OCCC)nc1 | inactive | –
3 | O=C(Nc1ccc([N+](=O)[O-])cc1Cl)c1cc(Cl)ccc1O | inactive | –
4 | COc1nc(C)nc(NC(=O)NS(=O)(=O)c2ccccc2OCCCl)n1 | inactive | –
5 | N#CSCSc1nc2ccccc2s1 | inactive | 3.07 µM (active)
6 | CCC(O)=C1C(=O)CC(C(=O)O)CC1=O (centres undefined) | inactive | –
7 | CSC(=O)c1cccc2nnsc12 | inactive | –
8 | C[C@]12C[C@H](O)[C@H]3[C@@H](CCC4=CC(=O)CC[C@@]43C)[C@@H]1CC[C@@H]2C(=O)CO | inactive | –
9 | O=C(O)C1(C(=O)Nc2ccc(Cl)cc2Cl)CC1 | inactive | –
10 | COC(=O)c1ccc(I)cc1S(=O)(=O)NC(=O)Nc1nc(C)nc(OC)n1 | inactive | –
11 | CC(=O)S[C@@H]1CC2=CC(=O)CC[C@]2(C)[C@H]2CC[C@@]3(C)[C@@H](CC[C@@]34CCC(=O)O4)[C@H]12 | inactive | 48.9 µM (active) and 26.1 µM (active) and 48.1 µM (active)
12 | CCNc1nc(N)nc(Cl)n1 | inactive | –
13 | CC(C)CCCCCCc1ccc(O)cc1 | inactive | 18.4 µM (active) and 13.7 µM (active)
14 | CCCCOC(=O)[C@@H](C)Oc1ccc(Oc2ccc(C(F)(F)F)cn2)cc1 | inactive | –
15 | C#C[C@]1(O)CC[C@H]2[C@@H]3CCC4=CC(=O)CC[C@@H]4[C@H]3CC[C@@]21CC | inactive | –
16 | CCCCC(CC)COC(=O)c1ccccc1C(=O)O (centres undefined) | inactive | –
17 | CCOC(=O)[C@H](C)Oc1ccc(Oc2nc3ccc(Cl)cc3o2)cc1 | inactive | –
18 | CC(=O)[C@H]1CC[C@H]2[C@@H]3CCC4=CC(=O)CC[C@]4(C)[C@H]3CC[C@]12C | inactive | 46.4 µM (active)
19 | CCCCOC(=O)C(C)Oc1ccc(Oc2ccc(C(F)(F)F)cn2)cc1 (centres undefined) | inactive | –
20 | CCCCC(CC)CN1C(=O)C2C3C=CC(C3)C2C1=O (centres undefined) | inactive | –
21 | CCOC(=O)C(C)Oc1ccc(Oc2nc3ccc(Cl)cc3o2)cc1 (centres undefined) | inactive | –
22 | CCN(CC)C(=O)c1cccc(C)c1 | inactive | –
23 | COC(=O)c1cccc(C)c1S(=O)(=O)NC(=O)Nc1nc(OCC(F)(F)F)nc(N(C)C)n1 | inactive | –
24 | OB(O)O | inactive | –
25 | CCCCOCCOCCOCc1cc2c(cc1CCC)OCO2 | inactive | –
26 | CCCN(CCC)C(=O)SCC | inactive | –
27 | CCCOC(=O)NCCCN(C)C | inactive | –
28 | c1ccc(Nc2ccccc2)cc1 | inactive | –
29 | CCOC(=O)COc1cc(-n2ncc(C(F)(F)F)c(C)c2=O)c(F)cc1Cl | inactive | –
30 | CCCCCOC(=O)COc1cc(N2C(=O)C3=C(CCCC3)C2=O)c(F)cc1Cl | inactive | –
